Measured values from PubChem BioAssay (NCI).
About 83,000 compounds went through this panel and 20% of them were active in at least one assay; those are over-represented in the sample as a whole.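 Note: values are percent growth. 100 is the growth of untreated cells, values between 100 and 0 indicate rising inhibition; between -100 and 0 indicates cell death.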 Calls of active or inactive are those of the source. Rule for the calls: active = growth percent below 10; inactive = the rest.

Assays:
Experiment in all cases: NCI-60 one-dose screen, 48 h (100 = growth as untreated, 0 = no growth, -100 = all killed)
Conditions in all cases: 10 µM unless noted
SK-MEL-2 melanoma = system: SK-MEL-2 melanoma
EKVX NSCLC = system: EKVX NSCLC
SN12C renal = system: SN12C renal
UO-31 renal = system: UO-31 renal
TK-10 renal = system: TK-10 renal
ACHN renal = system: ACHN renal
CAKI-1 renal = system: CAKI-1 renal
A498 renal = system: A498 renal
CCRF-CEM leukemia = system: CCRF-CEM leukemia
MOLT-4 leukemia = system: MOLT-4 leukemia
SR leukemia = system: SR leukemia
RPMI-8226 leukemia = system: RPMI-8226 leukemia
OVCAR-8 ovarian = system: OVCAR-8 ovarian
OVCAR-5 ovarian = system: OVCAR-5 ovarian
OVCAR-4 ovarian = system: OVCAR-4 ovarian
IGROV1 ovarian = system: IGROV1 ovarian
HS 578T breast = system: HS 578T breast
NCI/ADR-RES ovarian = system: NCI/ADR-RES ovarian
SK-OV-3 ovarian = system: SK-OV-3 ovarian
OVCAR-3 ovarian = system: OVCAR-3 ovarian

Measured: growth

Cc1ccc(S(=O)(=O)c2nc(-c3ccc(F)cc3)oc2S(C)(=O)=O)cc1
inactive: SK-MEL-2 melanoma 86.3% | EKVX NSCLC 91.8% | SN12C renal 67.4% | UO-31 renal 54.1% | TK-10 renal 93.1% | CAKI-1 renal 41.8% | A498 renal 102% | RPMI-8226 leukemia 31.7% | OVCAR-8 ovarian 86.9% | OVCAR-5 ovarian 95.2% | OVCAR-4 ovarian 92.1% | IGROV1 ovarian 45.2% | HS 578T breast 90.6% | NCI/ADR-RES ovarian 92%
active: ACHN renal -91.8% | CCRF-CEM leukemia -14.8% | MOLT-4 leukemia 2.92% | SR leukemia 8.12%

C=C(C)[C@@H]1CC[C@]2(C(=O)N3CCN(C)CC3)CC[C@]3(C)[C@H](CC[C@@H]4[C@@]5(C)CC[C@H](OP(=O)(OCC)OCC)C(C)(C)[C@@H]5CC[C@]43C)[C@@H]12
active: SR leukemia -26.6%
inactive: SK-MEL-2 melanoma 106% | EKVX NSCLC 72.8% | SN12C renal 84.7% | UO-31 renal 60.8% | TK-10 renal 108% | ACHN renal 83.6% | CAKI-1 renal 61.2% | A498 renal 96.4% | CCRF-CEM leukemia 35.4% | MOLT-4 leukemia 36.3% | RPMI-8226 leukemia 35.2% | OVCAR-8 ovarian 84.3% | OVCAR-5 ovarian 105% | SK-OV-3 ovarian 104% | IGROV1 ovarian 92.9% | OVCAR-3 ovarian 100% | HS 578T breast 87.6% | NCI/ADR-RES ovarian 82.4%

CCN(CC)c1ccc(/C=N/NC(=O)c2ccc(NS(C)(=O)=O)cc2)cc1
inactive: SK-MEL-2 melanoma 40.1% | EKVX NSCLC 22.4% | SN12C renal 37.5% | UO-31 renal 15.7% | TK-10 renal 48.3% | ACHN renal 10.9% | CAKI-1 renal 25.2% | A498 renal 40.1% | CCRF-CEM leukemia 13% | MOLT-4 leukemia 14.4% | SR leukemia 13.5% | RPMI-8226 leukemia 42% | OVCAR-5 ovarian 49.4% | OVCAR-4 ovarian 35.6% | IGROV1 ovarian 21.2% | HS 578T breast 65.6% | NCI/ADR-RES ovarian 58.3%
active: OVCAR-8 ovarian 9.7%

O=c1c2ccccc2cc2n1CCN=C2c1ccccc1
inactive: SK-MEL-2 melanoma 99.8% | EKVX NSCLC 101% | SN12C renal 109% | UO-31 renal 78.6% | TK-10 renal 101% | ACHN renal 96.9% | CAKI-1 renal 82.4% | A498 renal 89.4% | CCRF-CEM leukemia 100% | MOLT-4 leukemia 102% | SR leukemia 93.6% | RPMI-8226 leukemia 99.2% | OVCAR-8 ovarian 101% | OVCAR-5 ovarian 108% | SK-OV-3 ovarian 103% | IGROV1 ovarian 116% | HS 578T breast 92.6% | NCI/ADR-RES ovarian 99.7%

C#CCN(C)CCCOc1ccc(NCc2ccc(/C=C/C(=O)NO)cc2)cc1Cl
active: SK-MEL-2 melanoma -6.42% | UO-31 renal -57.4% | TK-10 renal -12% | ACHN renal -41.4% | CAKI-1 renal -35.9% | A498 renal -72.2% | SR leukemia 9.72% | RPMI-8226 leukemia 8.55% | OVCAR-5 ovarian 6.62% | SK-OV-3 ovarian -11.3% | IGROV1 ovarian -35.7% | NCI/ADR-RES ovarian -8.39%
inactive: EKVX NSCLC 16.3% | SN12C renal 12.1% | CCRF-CEM leukemia 10.7% | MOLT-4 leukemia 15.7% | OVCAR-8 ovarian 11.9% | OVCAR-3 ovarian 11% | HS 578T breast 10.7%

Cc1ccc(NC2=C(Cl)C(=O)c3nc(C)ccc3C2=O)c(C)c1
active: SK-MEL-2 melanoma 4.04% | SN12C renal -69.1% | UO-31 renal -13% | ACHN renal -24.7% | CCRF-CEM leukemia 1.19% | MOLT-4 leukemia 1.38% | RPMI-8226 leukemia -10.4% | OVCAR-5 ovarian -1.15% | IGROV1 ovarian -58.8% | OVCAR-3 ovarian -98.6% | HS 578T breast 6.94% | NCI/ADR-RES ovarian 4.37%
inactive: EKVX NSCLC 49.1% | TK-10 renal 126% | CAKI-1 renal 85.5% | A498 renal 60.5% | SR leukemia 10.3% | OVCAR-8 ovarian 28.3% | SK-OV-3 ovarian 117%

O=S(=O)(NCCCNc1nccc(-c2[nH]c(-c3ccccc3)nc2-c2ccc(F)c(O)c2)n1)c1cccc(F)c1
inactive: SK-MEL-2 melanoma 39.2% | EKVX NSCLC 99.8% | SN12C renal 99.1% | UO-31 renal 139% | TK-10 renal 134% | ACHN renal 93.2% | CAKI-1 renal 95.5% | A498 renal 93.5% | CCRF-CEM leukemia 37% | MOLT-4 leukemia 44.3% | SR leukemia 36.7% | RPMI-8226 leukemia 45% | OVCAR-8 ovarian 82% | OVCAR-5 ovarian 147% | SK-OV-3 ovarian 113% | IGROV1 ovarian 105% | OVCAR-3 ovarian 123% | HS 578T breast 101% | NCI/ADR-RES ovarian 103%

COC(=O)c1ccc(NC2=C(Cl)C(=O)c3nc(C)ccc3C2=O)cc1
inactive: SK-MEL-2 melanoma 88.3% | EKVX NSCLC 76.6% | SN12C renal 77% | UO-31 renal 61.7% | TK-10 renal 152% | ACHN renal 35.1% | CAKI-1 renal 80.2% | A498 renal 77.9% | CCRF-CEM leukemia 16.1% | MOLT-4 leukemia 19.8% | SR leukemia 22.3% | RPMI-8226 leukemia 36.9% | OVCAR-8 ovarian 70.1% | OVCAR-5 ovarian 105% | SK-OV-3 ovarian 125% | IGROV1 ovarian 41.4% | OVCAR-3 ovarian 63.6% | HS 578T breast 71.5% | NCI/ADR-RES ovarian 19.7%

COC(=O)c1cccc(NC2=C(Cl)C(=O)C(C)=C(C)C2=O)c1
inactive: SK-MEL-2 melanoma 98% | EKVX NSCLC 92.2% | SN12C renal 92.6% | UO-31 renal 89.4% | TK-10 renal 150% | ACHN renal 104% | CAKI-1 renal 94.2% | A498 renal 87.7% | MOLT-4 leukemia 11.3% | SR leukemia 30% | RPMI-8226 leukemia 58.3% | OVCAR-8 ovarian 99.4% | OVCAR-5 ovarian 101% | SK-OV-3 ovarian 106% | IGROV1 ovarian 56.2% | OVCAR-3 ovarian 94.2% | HS 578T breast 88.1% | NCI/ADR-RES ovarian 98.2%
active: CCRF-CEM leukemia 6.54%

COc1ccc(-c2c(C(N)=O)c(N)n(Cc3nc4ccccc4[nH]3)c(=O)c2C#N)c(OC)c1
inactive: SK-MEL-2 melanoma 99.2% | EKVX NSCLC 95.4% | SN12C renal 101% | UO-31 renal 68% | TK-10 renal 150% | ACHN renal 96.2% | CAKI-1 renal 78.9% | A498 renal 102% | CCRF-CEM leukemia 107% | MOLT-4 leukemia 102% | SR leukemia 90.5% | RPMI-8226 leukemia 99% | OVCAR-8 ovarian 97.2% | OVCAR-5 ovarian 110% | OVCAR-4 ovarian 108% | IGROV1 ovarian 72% | HS 578T breast 99.2% | NCI/ADR-RES ovarian 102%

C=CCSC1=NC2C(N(CC)C(=O)N2CC)N1/N=C/C=C/c1ccccc1OC (stereo not drawn)
inactive: SK-MEL-2 melanoma 98.7% | EKVX NSCLC 83.7% | SN12C renal 97.5% | UO-31 renal 68.3% | TK-10 renal 122% | ACHN renal 74.7% | CAKI-1 renal 49.5% | A498 renal 55.1% | CCRF-CEM leukemia 63.5% | MOLT-4 leukemia 70.6% | SR leukemia 16.9% | RPMI-8226 leukemia 53.7% | OVCAR-8 ovarian 83.5% | OVCAR-5 ovarian 105% | SK-OV-3 ovarian 99.8% | IGROV1 ovarian 69% | OVCAR-3 ovarian 54.6% | HS 578T breast 82.4% | NCI/ADR-RES ovarian 53.3%

Cc1ccc(NC(=O)/C=C/c2ccc(OCCCOc3ccc4c(C)cc(=O)oc4c3)cc2)cc1
inactive: SK-MEL-2 melanoma 58% | EKVX NSCLC 83.1% | SN12C renal 73.3% | UO-31 renal 39.6% | TK-10 renal 91.5% | ACHN renal 17.7% | CAKI-1 renal 51% | A498 renal 45.2% | CCRF-CEM leukemia 99.1% | MOLT-4 leukemia 103% | SR leukemia 70.2% | RPMI-8226 leukemia 90.1% | OVCAR-8 ovarian 52.3% | OVCAR-5 ovarian 91.6% | SK-OV-3 ovarian 79.8% | IGROV1 ovarian 73.3% | HS 578T breast 40% | NCI/ADR-RES ovarian 52.5%

CCc1nnc(NC(=O)c2cc(-c3ccc(Cl)cc3Cl)oc2C)s1
inactive: SK-MEL-2 melanoma 108% | EKVX NSCLC 99.4% | SN12C renal 83.7% | UO-31 renal 85.1% | TK-10 renal 114% | ACHN renal 50.9% | CAKI-1 renal 80.9% | A498 renal 97.4% | CCRF-CEM leukemia 97.6% | MOLT-4 leukemia 99.3% | SR leukemia 96.5% | RPMI-8226 leukemia 87.7% | OVCAR-8 ovarian 90.3% | OVCAR-5 ovarian 92.7% | OVCAR-4 ovarian 48.4% | IGROV1 ovarian 87.8% | HS 578T breast 86% | NCI/ADR-RES ovarian 88.7%

CN(C)S(=O)(=O)c1ccc(-c2nc(C(Cl)Cl)nc3cc(-c4ccccc4)nn23)cc1
inactive: SK-MEL-2 melanoma 112% | EKVX NSCLC 80% | SN12C renal 81.1% | UO-31 renal 88.8% | TK-10 renal 101% | ACHN renal 43.4% | CAKI-1 renal 73.1% | A498 renal 106% | CCRF-CEM leukemia 77.3% | MOLT-4 leukemia 63.4% | SR leukemia 36.2% | RPMI-8226 leukemia 86.8% | OVCAR-8 ovarian 60.7% | OVCAR-5 ovarian 90% | SK-OV-3 ovarian 92.2% | IGROV1 ovarian 66% | OVCAR-3 ovarian 93.5% | HS 578T breast 109% | NCI/ADR-RES ovarian 69.5%

O=c1c2cc(-c3ccc(F)cc3F)ccc2n(Nc2ccccc2)c(=O)n1-c1cccc(C(F)(F)F)c1
active: SK-MEL-2 melanoma -11.2% | EKVX NSCLC 6.49% | SN12C renal 3.98% | UO-31 renal 4.59% | ACHN renal 2.25% | CAKI-1 renal -10.6% | A498 renal -18.1% | MOLT-4 leukemia 6.73% | SR leukemia 9.45% | RPMI-8226 leukemia -6.8% | HS 578T breast -3.07% | NCI/ADR-RES ovarian 3.74%
inactive: TK-10 renal 11.3% | CCRF-CEM leukemia 15.5% | OVCAR-8 ovarian 13.3% | OVCAR-5 ovarian 79.3% | OVCAR-4 ovarian 30.7% | IGROV1 ovarian 17.4%
